Where a chain is given by its changes, count along the chain named. Whole data set: some 5,800 sequences, median “enrichment r” near 0.68, cut for the highest 2% near 11. The entries come from a sample that favours the highest values as a whole.

This note sets out measurements from paper PMC12136788.

Sequences and labels used below:
T1: UNK ZnF1-6 (called full-length) (human, UniProt Q9C0B0 30-357)
T1 sequence: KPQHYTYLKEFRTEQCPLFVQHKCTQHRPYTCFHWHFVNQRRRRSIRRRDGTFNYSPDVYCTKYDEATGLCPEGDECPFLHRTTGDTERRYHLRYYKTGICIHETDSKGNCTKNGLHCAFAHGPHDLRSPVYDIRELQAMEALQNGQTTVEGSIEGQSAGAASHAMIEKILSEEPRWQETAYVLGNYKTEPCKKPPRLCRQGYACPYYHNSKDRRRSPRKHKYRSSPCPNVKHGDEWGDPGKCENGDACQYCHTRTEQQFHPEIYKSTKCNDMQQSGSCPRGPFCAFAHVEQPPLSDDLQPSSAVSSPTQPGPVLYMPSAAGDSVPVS

B1: chr20:45898604:45898705:+|3pUTR|ENSG00000064601|unk|total|mutant (ssRNA)
RNA: GGGAGUUCUACAGUCCGACGAUCAGAGCCCUGUACAUCCCAGACUGGGCCCAGGGUCUCCCACCGACAGCCUGGGGGCAAGUCCGCACUUUAUUCCCGCAGCAGUUCCUGAAUGGGGUGGCCUGGCCCCUUCUCUGCUUAAAGCAACAGAGGAUUGAGCAUCA
B2: chr17:47844907:47847298:-|three_prime_utr|ENSG00000189120|control|control|control (ssRNA)
RNA: GGGAGUUCUACAGUCCGACGAUCAAGGUGCGUAUUUAUUCAGGGAGGAGGAAAAGUGGUGCAGGGACAGGGAGAUGGGGCGCUAGGGGUUCUUAGUCUCUGGGGCUACUAGGCAGGAUGAAUUUGACUGGGUCGGUAGGAGCUCAACAGAGGAUUGAGCAUCA
B3: ENSG00000070961:be:win_251|CDS|ENSG00000070961|bound_else_gene|NA|bound_elsewhere_windowed (ssRNA)
RNA: GGGAGUUCUACAGUCCGACGAUCUGUUUGGAAAGAAUUUUAUACCUCCUAAAAAGCCAAAAACCUUUCUUCAAUUAGUAUGGGAAGCAUUACAAGAUGUCACUUUAAUUAUAUUAGAAAUUGCAGCCAUAGUAUCAUUGGGCCCAACAGAGGAUUGAGCAUCA
B4: ENSG00000070961:be:win_6051|3pUTR|ENSG00000070961|bound_else_gene|NA|bound_elsewhere_windowed (ssRNA)
RNA: GGGAGUUCUACAGUCCGACGAUCCAGAAAUUUCCAGAGCAUUAUGUAGGUAGAAAAAAAUGCAAGCAAGCUGUUAAAGAUCUUGGAUCCCAUUAUAUAGUAUGUAUAGCUGAAAUCUGUAAUUCAAUCACUUUUUCUCUUUUACAACAGAGGAUUGAGCAUCA
B5: ENSG00000070961:be:win_6101|3pUTR|ENSG00000070961|bound_else_gene|NA|bound_elsewhere_windowed (ssRNA)
RNA: GGGAGUUCUACAGUCCGACGAUCUAAAGAUCUUGGAUCCCAUUAUAUAGUAUGUAUAGCUGAAAUCUGUAAUUCAAUCACUUUUUCUCUUUUAUCCUCUAACCAAAAAAUUGUUUAAUUUUGCAUCCCAAAUGUUUUUAAUCUCAACAGAGGAUUGAGCAUCA
B6: chr8:23843870:23844003:-|3pUTR|ENSG00000159167|msi1|FALSE|unique (ssRNA)
RNA: GGGAGUUCUACAGUCCGACGAUCAAUUCCAGAGGACUCUGCUUAAACAAAGCAGUAUAUAAUAACUUUAUUGCAUAUAGAUUUAGUUUUGUAACUUAGCUUUAUUUUUCUUUUCCUGGGAAUGGAAUAACUAUCUCACUUCCACAACAGAGGAUUGAGCAUCA
B7: ENSG00000198589:be:win_9001|3pUTR|ENSG00000198589|bound_else_gene|NA|bound_elsewhere_windowed (ssRNA)
RNA: GGGAGUUCUACAGUCCGACGAUCUUCUUCAGCACUAAUAUUUCUGGGAUUUAAAUAGUAAUGUUUAAAUUAUGGUAAAUGUAAUUUAAAACAUCUCAAUUAAGUCUGUCUAUCAAUAUUGUUCUUCAAGCAUGUUUUAGACCUCAACAGAGGAUUGAGCAUCA
B8: chr9:14618660:14618761:-|3pUTR|ENSG00000175893|msi1|FALSE|unique (ssRNA)
RNA: GGGAGUUCUACAGUCCGACGAUCUUAGCUUUCCACAGGGAUUUCUUGAAAUGCUUUUGUUAUUAAACUCAAAAGGCAGUGAUUAGGAUGAAAUAAUUGUACAUAAUUUAUUUUAGUACUGACAGUGUUACAGAUUCUAAUUUACAACAGAGGAUUGAGCAUCA
B9: chr5:134606522:134606623:-|3pUTR|ENSG00000152700|msi1_unk|total|mutant (ssRNA)
RNA: GGGAGUUCUACAGUCCGACGAUCAACUAUAAACCAUAUUUAAAAGCUCAUCAUGUUAAAUUUUUUAUGUACUUUUCUGGAACCCGUUUUUAAAUUUCCGAUUAUAUGUCCACCUAUCUUAAGUGUACAGUUAAUAAUCCGCUUCAACAGAGGAUUGAGCAUCA
B10: chr3:167478683:167478996:-|three_prime_utr|ENSG00000174776|control|control|control (ssRNA)
RNA: GGGAGUUCUACAGUCCGACGAUCCUGCCUUUUAUUUUAUUUUAUAUUUAAACUUCAGGAAGUUUUCUCUUCAUGGGAUAAUUUAGUACUGCUUUUAUCUAUCAUCUGUCAAUUUCUCUGUAUUCUUAAUAAAAUAAAUAUUGACAACAGAGGAUUGAGCAUCA
B11: chr6:142752714:142752806:-|3pUTR|ENSG00000010818|msi1_unk|FALSE|overlapping (ssRNA)
RNA: GGGAGUUCUACAGUCCGACGAUCUUUUCUUUACUUUGCUUAUAUUCUUAUAAGCAUUUUUUAGCAGUAAUUUGUACAUAUUUUAGAAUUUGUGUAUCUGCUUUGUAAUAAAUGUAAUUUCUUUCCUUUUUUGGACACUUGGAUCAACAGAGGAUUGAGCAUCA
B12: chr17:67340809:67340863:-|CDS_3pUTR|ENSG00000197170|msi1_unk|FALSE|overlapping (ssRNA)
RNA: GGGAGUUCUACAGUCCGACGAUCACAAAACUACGCAUCUCAUAGCCAAAGAGGAGAUGAUACAUAAUCUACAAUAAGGGUCUUAGUGCUUUAGAAAAAAGUUAAAAUUGGAAGUCAUUAAAAAAAGACUGUUAUAAUGGUGUACAACAGAGGAUUGAGCAUCA
B13: chr5:134606522:134606623:-|3pUTR|ENSG00000152700|msi1_unk|FALSE|overlapping (ssRNA)
RNA: B9 RNA with C83U, C84A, C97U, C98A, C138U, C139A
B14: chr4:110049619:110049852:-|3pUTR|ENSG00000170522|msi1|FALSE|unique (ssRNA)
RNA: GGGAGUUCUACAGUCCGACGAUCUUGUUCAAUGUGACAUAAUAGUAUUAUAAUUGGUUAAGUAGCUUAAUGAUUAGGCAAACUAGAUGAAAAGAUUAGGGGCUUCCACACUGCAUAGAUUACACGCACAUAGCCACGCAUACACAACAGAGGAUUGAGCAUCA

The test has as its target T1, UNK ZnF1-6 (called full-length). In words: nsRBNS (natural sequence RNA bind-n-seq); RBNS binding buffer (assumed for nsRBNS): 25 mM Tris pH 7.5, 150 mM KCl, 3 mM MgCl2, 0.01% Triton X-100, 500 ug/ml BSA, 20 U/ml SUPERase-In, 4 C; UNK is unkempt and MSI1 is Musashi-1; names of the RNAs are library labels; protein concentration not given here; high values mean tight binding.
B1 showed a binding signal of 1.01 enrichment R.
Take B2: the binding signal is 1.32 enrichment R.
Regarding B3, the binding signal was 5.79 enrichment R.
B4 showed a binding signal of 3.07 enrichment R.
As for B5, the figure is 39 enrichment R.
B6 gave a binding signal of 13.9 enrichment R.
Consider B7, for which the binding signal is 0.446 enrichment R.
The molecule B8 came in with a binding signal of 0.961 enrichment R.
Consider B9, for which the binding signal is 2.06 enrichment R.
In turn, B10 registered a binding signal of 2.14 enrichment R.
The molecule B11 showed a binding signal of 2.11 enrichment R.
Consider B12, for which the binding signal came out at 0.932 enrichment R.
B13 came in with a binding signal of 25.7 enrichment R.
As for B14, the figure is 14.6 enrichment R.
